# Screening data deposited in PubChem BioAssay by National Center for Advancing Translational Sciences (NCATS).
# HTT-AS act – activators of huntingtin-antisense promoter activity; Potency, µM (titrated, usually from 57.5 µM), for the others: at the highest dose activity change, positive = activation, hits mostly activators; actives 0.24% (n = 48,000); AID 1508624; HEK293 HTT-AS promoter firefly luciferase reporter, 24 h; response scale: percent change from vehicle, -100% = no light; also: potency is read from the fitted curve at half-maximal effect; nearly all actives have a fitted effect of over 55% in size
#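 HEK293 Fluc reporter, 2,500 cells/well, 24 h pre-culture; cpds up to 57.5 uM final, 24 h 37 degrees C; Dual-Glo, 10 min RT; normalized vehicle = 0%, zero RLU = -100%.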
# HTT promoter inh – inhibitors of huntingtin promoter activity; HEK293 HTT promoter firefly luciferase reporter, 24 h; Potency, µM (highest dose often 57.5 µM), without a hit: at the top dose activity change, negative = inhibition, hits mostly inhibitors; actives 0.93% (n = 48,000); AID 1508623; also: potency is read from the fitted curve at half-maximal effect; nearly all actives have a fitted effect of over 50% in size
#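 Firefly luciferase signal from promoter-reporter HEK293 cells was scaled between vehicle (0%) and zero RLU (-100%). Compounds were tested at final concentrations of up to 57.5 uM over 24 h at 37 degrees C. PTC124 at 50 uM final served as control inhibitor.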
# GALC G270D up – enhancers of human galactocerebrosidase G270D mutant activity in cells. P54803. 145M-Twi-hGALC-G270D cells, HMU-beta-Gal fluorescence, 48 h. Potency, µM (series often up to 57.5 µM), most hits filed as activators. actives 0.1% (n = 45,000); also: potency is read from the fitted curve at half-maximal effect; 0% is about no effect; nearly all actives have a fitted effect of over 65% in size
# Target sequence (P54803 whole entry G286D): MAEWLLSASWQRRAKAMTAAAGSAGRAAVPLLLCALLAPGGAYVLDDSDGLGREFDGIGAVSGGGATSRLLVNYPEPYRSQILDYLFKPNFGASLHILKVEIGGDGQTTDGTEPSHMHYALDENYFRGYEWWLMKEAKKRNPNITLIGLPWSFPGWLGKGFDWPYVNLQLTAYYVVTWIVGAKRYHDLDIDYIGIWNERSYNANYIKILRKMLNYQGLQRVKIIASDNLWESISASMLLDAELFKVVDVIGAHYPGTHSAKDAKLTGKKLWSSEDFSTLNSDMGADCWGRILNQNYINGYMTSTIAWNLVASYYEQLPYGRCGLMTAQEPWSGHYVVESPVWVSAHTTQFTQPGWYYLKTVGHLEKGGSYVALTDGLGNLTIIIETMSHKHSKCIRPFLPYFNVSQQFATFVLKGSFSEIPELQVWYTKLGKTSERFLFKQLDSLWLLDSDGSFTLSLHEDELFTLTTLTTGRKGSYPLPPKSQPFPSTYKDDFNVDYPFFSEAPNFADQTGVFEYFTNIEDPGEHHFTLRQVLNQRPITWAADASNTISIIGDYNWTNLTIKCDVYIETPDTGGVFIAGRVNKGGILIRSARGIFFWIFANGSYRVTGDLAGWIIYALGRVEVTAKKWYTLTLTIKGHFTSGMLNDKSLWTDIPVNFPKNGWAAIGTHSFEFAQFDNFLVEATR
#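 qHTS, 1536-well; 145M-Twi-hGALC-G270D cells (WT line also made) in DMEM/F12 + 10% FBS; compound incubation on live cells; HMU-β-gal 0.1 mM final, pH 5.2, NaTC; carbonate stop; fluorescence increase = enhanced residual activity.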
# FH mod – Identification of activators of human fumarate hydratase by quantitative high-throughput screening; Fumarate hydratase, mitochondrial (Homo sapiens), P07954; FH coupled MDH/diaphorase resazurin fluorescence, 15 min; Potency, µM (highest dose often 79.9 µM), for inactives: top-dose activity change, negative = inhibition, usual class: inhibitors; actives 0.22% (n = 54,000); also: potency is read from the fitted curve at half-maximal effect; % is scaled to controls: 0 for no effect and ±100 for the full control effect; the screen sought activators but most active calls are inhibition curves; nearly all actives have a fitted effect of over 45% in size
# GPR32 ag – agonists of human resolvin D1 receptor DRV1 (GPR32) | O75388 | CHO-K1 GPR32 beta-arrestin PathHunter luminescence, 90 min; zero percent set by DMSO-only wells | activation, % at 76.9 µM | actives 2.5% (n = 48,000) | AID 1346428;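 active = activation of at least 60% and not above a set upper limit, about 1 call in 100 departs from these limits; inconclusive = activation of 40% to 60%, or above that upper limit; inactive = activation under 40%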; also: 0% is about no effect
#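 Readings come from a cell-based beta-arrestin complementation format: CHO-K1 GPR32 stable cells (2,500/well) treated 90 min with compounds, then beta-Gal substrate added for 1 h before chemiluminescence imaging.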
# NTMT1 inh – inhibitors of human N-terminal methyltransferase NTMT1. AID 1645870. Q9BV86. NTMT1 MTase-Glo SAH luminescence, purified enzyme. Potency, µM (highest dose often 114 µM), inactives show top-dose activity change, negative = inhibition, usual class: inhibitors. actives 2.5% (n = 59,000);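 also: potency is read from the fitted curve at half-maximal effect; plate controls were DMSO vehicle for no effect and no enzyme for full effect; nearly all actives have a fitted effect of over 65% in size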
# DYRK1A KinaseGlo – inhibitors of human DYRK1A kinase; shares compounds with NTMT1 inh; recombinant DYRK1A, Kinase-Glo ATP depletion luminescence; Potency, µM (titrated, usually from 76.9 µM), inactives show top-dose activity change, negative = inhibition, actives largely listed as inhibitors; actives 80% (n = 100); AID 2705
# NNMT counter – human NNMT inhibition, NTMT1 counter-screen; shares compounds with NTMT1 inh; NNMT MTase-Glo luminescence, SAH detection; Potency, µM (titrated, usually from 57.1 µM), inactives show at the top dose activity, negative = inhibition, most hits filed as inhibitors; actives 10% (n = 120); AID 1645878
# The depositor's hits bear a star; i = inactive; u = inconclusive; x = no result given; ! = repeats disagree; [ ] = another dose, or the depositor's remark. In the library only some 4.7% were active in any assay of this set; here they are far more common. Unless noted, calls follow the shape of the dose curve; as a rule, active = well fitted curve in the direction sought with a large enough effect; inconclusive = small, poorly fitted or top-dose-only effect, or another doubt; inactive = no such curve, though single readings can be large; an effect the other way counts as inactive or inconclusive.
SMILES,HTT-AS act,HTT promoter inh,GALC G270D up,FH mod,GPR32 ag,NTMT1 inh,others
Cc1ccc(Nc2cc(N[C@@H]3CCCC[C@@H]3N)nnc2C(N)=O)nc1C,x,x,x,x,x,-17.4%,
CCOC(=O)c1ccoc1-c1ccc2ncnc(NCc3csc(C)n3)c2c1,x,x,x,x,x,-4.4%,DYRK1A KinaseGlo=-11.0%
CCOC(=O)c1ccc(-c2ccc3ncnc(NCc4csc(C)n4)c3c2)o1,x,x,x,x,x,-11.9%,DYRK1A KinaseGlo=9.23µM*
C/C=C/C=C/C=C/C(=O)O[C@@H]1C=C2COC(=O)[C@]2(O)[C@@]2(C)CCCC(C)(C)[C@H]12,x,x,x,-10.6%[53.3 µM],x,-14.8%[29.8 µM],NNMT counter=-12.3%[28.6 µM]
CCOC(=O)c1ccc(-c2ccc3ncnc(NCc4ncc[nH]4)c3c2)o1,x,x,x,x,x,-1.0%,DYRK1A KinaseGlo=2.32µM*
Cc1cc(C)n2ncc(C(=O)Nc3ccc(S(C)(=O)=O)cc3)c2n1,x,x,x,x,x,-0.5%[57.5 µM],
CCOc1ccc(-c2nnc(SCC(=O)c3ccc(F)cc3)n2-c2ccccc2)cc1,-37.2%,-24.1%,i,4.1%,-12.0,2.8%,
Cc1ccccc1NC(=O)Cn1c(=O)n(CCCC(=O)NCc2ccc3c(c2)OCO3)c(=O)c2ccccc21,1.4%,-2.7%,i,-2.0%,-6.0,89.1µM*,
CCOC(=O)c1c(NC(=O)c2ccccc2C)sc2c1CCCC2,-17.4%,-16.2%,i,-5.1%,-7.2,89.1µM*,
COc1cc(OC)cc(C(=O)Nc2cccc(-c3cn4cccnc4n3)c2)c1,1.6%,-5.7%,i,-1.4%,u,-1.2%,
COc1cc(/C=C(\C#N)C(=O)c2ccc(O)c(O)c2)cc(I)c1O,x,x,x,7.94µM*,-19.6,x,
CC1=C(C(=O)OC2CCCC2)C(c2c(Cl)cccc2Cl)CC(=O)N1 (stereo not given),-33.4%,u,i,-17.7%,82.3*,-3.7%,
Cc1cc(=O)n(CC(=O)N2CCN(c3ccc(F)cc3)CC2)c2c1c(C)nn2C,-43.3%,u,i,-5.5%,71.0*,-12.3%,
Cc1ccc2onc(CNC(=O)N3CCN(c4cccc(C(F)(F)F)c4)CC3)c2c1,-18.6%,u,i,-0.7%,10.5,15.9%,
O=S(=O)(/N=C/c1c(O)ccc2ccccc12)c1cccs1,x,x,x,15.8µM*,x,u,
CC(C)c1cc(C(C)C)c(CC(=O)NS(=O)(=O)Oc2c(C(C)C)cccc2C(C)C)c(C(C)C)c1,-9.7%,u,x,-22.1%,x,39.8µM*!,
COc1cc2c(cc1OC)CN(CCc1ccc(NC(=O)c3cccc4c(=O)c5cccc(OC)c5[nH]c34)cc1)CC2,-63.5%,-6.3%,x,-12.7%,x,28.2µM*!,NNMT counter=3.98µM*
O=C(NCCCNC(=O)c1ccc[nH]c1=O)c1cc(-c2ccccc2)on1,x,x,x,-3.5%,x,4.2%[57.5 µM],
CC(=O)Nc1ccc(NS(=O)(=O)c2cc(Br)cc3c2N(C(=O)C2CC2)CC3)cc1,-21.1%,-13.5%,i,u,16.6,2.4%,
Cc1ccc(C2C=C(c3ccccc3)Nc3nc(NS(=O)(=O)c4ccc(C)cc4)nn32)cc1 (stereo not given),-11.3%,-3.2%,i,u,93.9*,-24.3%,
